Compounds without any hit were thinned out: in the full panel of roughly 83,000, 20% have a hit.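 Treatment: one concentration, 48 hours, 96-well format. Scoring: percent growth, with anything below 10 considered active.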 Active and inactive are the calls of the source.
How the values were obtained:
Test in all cases: NCI-60 one-dose screen, 48 h (100 = growth as untreated, 0 = no growth, -100 = all killed)
Settings in all cases: 10 µM unless noted
[1] = tested on: NCI-H23 lung
[2] = tested on: NCI-H226 lung
[3] = tested on: NCI-H322M lung
[4] = tested on: HOP-62 NSCLC
[5] = tested on: NCI-H460 lung
[6] = tested on: NCI-H522 lung
[7] = tested on: A549/ATCC NSCLC
[8] = tested on: 786-0 renal
[9] = tested on: COLO 205 colon
[10] = tested on: DU-145 prostate
[11] = tested on: K-562 leukemia
[12] = tested on: MALME-3M melanoma
[13] = tested on: MDA-MB-231 breast
[14] = tested on: RXF 393 renal
[15] = tested on: SF-268 CNS
[16] = tested on: SF-295 CNS
[17] = tested on: SF-539 CNS
[18] = tested on: UACC-257 melanoma
[19] = tested on: M14 melanoma
[20] = tested on: HOP-92 NSCLC

Measured: growth

OCc1ccc(N2CCc3cccc(F)c3C2)cc1Cl
active: [2] -6.37% [0.1 µM] | [18] -14.3% [0.1 µM]
inactive: [1] 84.7% [0.1 µM] | [3] 106% [0.1 µM] | [4] 44.7% [0.1 µM] | [5] 31% [0.1 µM] | [6] 80.6% [0.1 µM] | [7] 62.9% [0.1 µM] | [8] 66.4% [0.1 µM] | [9] 24.9% [0.1 µM] | [10] 100% [0.1 µM] | [11] 38.5% [0.1 µM] | [12] 104% [0.1 µM] | [13] 107% [0.1 µM] | [14] 103% [0.1 µM] | [15] 105% [0.1 µM] | [16] 52.7% [0.1 µM] | [17] 110% [0.1 µM] | [19] 111% [0.1 µM]

CN(C)CCCNc1c2ccccc2nc2ccccc12
inactive: [1] 93.3% | [2] 81.1% | [3] 110% | [4] 88.1% | [5] 97.7% | [6] 93.7% | [7] 96.2% | [8] 88.6% | [9] 100% | [10] 101% | [11] 96.8% | [12] 100% | [13] 85.2% | [14] 56.4% | [15] 92.9% | [17] 89.6% | [18] 104% | [19] 98%

CC1=C[C@H]2c3c(c(O)c(O)c4oc5ccccc5c(=O)c34)[C@H](c3cc(O)c(O)c4oc5ccccc5c(=O)c34)[C@H]2C(C)(C)C1
active: [1] -4.58% | [2] -14.4% | [4] -9.58% | [5] -37.6% | [6] -18.3% | [7] -11.8% | [8] -76.6% | [11] 3.25% | [12] -1.47% | [14] 7.55% | [15] 5.33% | [16] -33.4% | [17] -5.05% | [18] 7.1% | [19] -70.4%
inactive: [3] 18.7% | [9] 10.7% | [10] 14.9% | [13] 12.1%

Oc1ccc(N=Cc2ccccc2O)cc1
inactive: [1] 92.3% | [2] 113% | [3] 90.6% | [4] 93.6% | [5] 96.4% | [20] 75.3% | [6] 81.3% | [7] 101% | [8] 93.4% | [9] 120% | [10] 103% | [12] 73.6% | [13] 99.7% | [15] 93.4% | [16] 107% | [17] 79.9% | [19] 94.2%

COc1ccc(C2CC(c3ccc(Cl)cc3)=NN2/C=C2\SC(=S)N(NC(=O)Cc3ccccc3Nc3c(Cl)cccc3Cl)C2=O)cc1 (stereo not drawn)
inactive: [1] 80.1% | [2] 68.8% | [3] 85% | [4] 79.1% | [5] 81.8% | [6] 65.7% | [7] 57.8% | [9] 30% | [10] 72.5% | [12] 60.5% | [13] 42.1% | [14] 66.2% | [15] 62.9% | [16] 88% | [17] 71.1% | [18] 88.5% | [19] 65.9%
active: [8] -55.2% | [11] 1.36%

O=c1nc2oc3ccc4ccccc4c3cc-2s1
inactive: [1] 45.5% | [2] 37.5% | [3] 35% | [4] 23% | [5] 11.1% | [7] 35.1% | [8] 23% | [9] 30.4% | [10] 19% | [11] 11.9% | [12] 45.2% | [13] 42.7% | [15] 40.8% | [18] 51.6%
active: [6] -3.74% | [14] -18.5% | [16] 9.97% | [17] -25.1% | [19] -33.4%

Cc1cc(N2CCN(c3ccnc4cc(Cl)ccc34)CC2)nc(NC2CCCCC2)n1
active: [5] 1.4% | [9] -48.4% | [11] 5.36% | [13] -3.08% | [18] -0.92% | [19] -45.1%
inactive: [1] 29.9% | [2] 64.4% | [3] 58.5% | [4] 29.6% | [6] 50.2% | [7] 34% | [8] 37.9% | [10] 51.5% | [14] 48.8% | [15] 47.4% | [16] 18.9% | [17] 43%

Cc1ccc2c(c1)C(=O)/C(=C/c1cccc(OCC(=O)c3ccc(Cl)cc3)c1)CS2
active: [14] 4.49%
inactive: [1] 79% | [2] 91.6% | [3] 72.9% | [4] 105% | [5] 98.8% | [6] 46.8% | [7] 103% | [8] 103% | [9] 111% | [10] 108% | [11] 29.2% | [12] 95.9% | [13] 61.9% | [15] 108% | [16] 125% | [17] 112% | [18] 120% | [19] 107%

CCOC(=O)c1c(C(=O)OCC)c2cc(-c3ccn4c(C(=O)c5ccccc5)c(C(=O)OCC)c(C(=O)OCC)c4c3)ccn2c1C(=O)c1ccccc1
inactive: [1] 88.8% | [2] 93.1% | [3] 99.9% | [4] 97.4% | [5] 98.3% | [6] 75.6% | [7] 91.5% | [8] 98.4% | [9] 109% | [10] 100% | [12] 87.3% | [13] 82.8% | [14] 96.7% | [15] 85% | [16] 106% | [17] 89.9% | [18] 95.1% | [19] 101%

Cc1cc(N2CCCCCC2)nc(NC2CCCC(Nc3ccnc4cc(Cl)ccc34)C2)n1 (stereo not drawn)
active: [1] -50.8% | [2] -61.3% | [3] -70.9% | [4] -83% | [5] -82.2% | [6] -72% | [7] -68.3% | [8] -96.3% | [9] -80.1% | [10] -70.7% | [12] -89% | [13] -88.5% | [14] -81% | [15] -70% | [16] -85.1% | [17] -92.1% | [18] -78.9% | [19] -86.5%

COc1ccc(-c2nc3ccc(-c4nc5ccc(N6CCN(c7ccc(F)cc7)CC6)cc5[nH]4)cc3[nH]2)cc1OC
inactive: [1] 60.7% | [2] 66.6% | [3] 88.5% | [4] 75.6% | [5] 71.1% | [6] 45.3% | [7] 77.3% | [8] 79.5% | [9] 30.4% | [10] 80.3% | [11] 17.7% | [12] 43.9% | [13] 107% | [14] 68.6% | [15] 82.6% | [16] 76% | [17] 68.2% | [18] 104% | [19] 61.8%

CN(C)C(=S)N=Nc1c(O)[nH]c2ccccc12
inactive: [1] 28.2% | [3] 24.6% | [4] 10.9% | [6] 27.4% | [9] 19.7% | [10] 31.6% | [12] 30.8% | [13] 49.1% | [15] 14.6% | [16] 17.5%
active: [2] 4.04% | [5] -4.55% | [20] -6.97% | [7] -10.6% | [8] 8.93% | [17] 9.37% | [19] -6.4%

COc1cc(C)c(C2C(C#N)=C(N)Oc3n[nH]c(-c4cccs4)c32)cc1C(C)C (stereo not drawn)
inactive: [1] 93.9% | [2] 101% | [3] 108% | [4] 96.8% | [5] 107% | [6] 91.2% | [7] 86.7% | [8] 103% | [9] 118% | [10] 108% | [12] 121% | [13] 107% | [14] 99.5% | [15] 101% | [16] 101% | [17] 104% | [18] 90.4% | [19] 105%

CC(C)(C)CC(C)(C)c1ccc(OCCOCC[N+](C)(C)Cc2ccccc2)cc1
active: [1] 2.23% | [4] -56.7% | [5] 1.33% | [20] -58.7% | [6] -44.9% | [9] -86.5% | [11] -35.4% | [12] -16.4% | [13] -88.2% | [14] 0.0752% | [15] -54.1% | [17] -64.9% | [18] -90.8% | [19] -27.5%
inactive: [2] 31.6% | [3] 47.7% | [7] 25.5% | [10] 39.4% | [16] 41.8%

COc1ccc(Nc2cc(C)nc(N3CCN(c4ccnc5cc(Cl)ccc45)CC3)n2)cc1
inactive: [1] 41.2% | [2] 60.6% | [3] 26.9% | [4] 36.7% | [5] 18.5% | [6] 38% | [7] 26.3% | [8] 29.1% | [10] 58% | [11] 10.1% | [13] 17.7% | [14] 51.4% | [15] 52.6% | [16] 15.9% | [17] 54.7% | [18] 62.6% | [19] 27.3%
active: [9] 8.4%

NC(=O)c1cc(I)ccc1NC(=O)/C=C/c1ccccc1Cl
inactive: [1] 43.4% | [2] 44.1% | [3] 55.5% | [4] 83% | [7] 15.7% | [8] 48.1% | [12] 67.5% | [13] 23.3% | [15] 36.8% | [18] 65.7%
active: [5] 0.527% | [6] -45.9% | [9] -26.7% | [10] -18.8% | [11] 5.46% | [14] -17.9% | [17] -35.7% | [19] 4.96%

Reference: PubChem BioAssay (NCI)
